Compounds with a hit are over-represented: about 3.7% of the library has one in this group of screens.
PfHsp90 set2 = growth inhibition of yeast expressing Plasmodium Hsp90; S. cerevisiae expressing PfHsp90, BacTiter-Glo ATP, 48 h; yeast lacking PDR1 and PDR3 efflux regulators; inhibition, % at 9.4 µM; 310,000 compounds, 0.32% hits;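 active = every replicate shows inhibition above about 80%, whatever the replicate mean, limit read from the data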;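 note: 0% = DMSO neutral controls and 100% = 20 µM radicicol positive controls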
TIM10 inh = inhibits growth of TIM10 yeast strain; inhibition, % at 10 µM; S. cerevisiae TIM10 strain growth, BacTiter-Glo luminescence, 24 h; 330,000 compounds, 1.4% hits;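 active = inhibition of 40% or more at the single tested concentration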;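 note: wild-type TIM10 isogenic control strain grown at permissive 25 °C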
tim23-1 inh = growth inhibitors of tim23-1 mutant yeast | S. cerevisiae tim23-1 growth, BacTiter-Glo luminescence, 24 h | inhibition, % at 20 µM | 330,000 compounds, 1.3% hits | AID 463212;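 active = growth inhibition of the mutant yeast at or above 50%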;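 note: temperature-sensitive mutant grown at 25 °C; plate controls were DMSO-treated mutant yeast for no effect and medium wells lacking yeast for full effect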
V-ATPase pHluor = yeast V-ATPase proton transport regulation by pHLuorin. AID 504577. 350,000 compounds, 0.37% hits. S. cerevisiae, pHLuorin cytosolic pH fluorescence. response, % at 10 µM; in the data active = response mostly above about 7.3%, no sharp cut-off; inactive = mostly below about 5.4%; note: actives read high
tim10-1 inh = tim10-1 yeast growth inhibition; S. cerevisiae tim10-1 ts strain growth, BacTiter-Glo, 24 h; inhibition, % at 20 µM; 330,000 compounds, 2.2% hits; AID 463190;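 active = inhibition of at least 40%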;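 note: mutant grown at 25 °C; 0% = DMSO wells with yeast and 100% = wells holding no yeast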
tim10-1 confirm = tim10-1 yeast growth inhibition, confirmed; S. cerevisiae tim10-1 ts strain growth, BacTiter-Glo, 24 h; shares compounds with tim10-1 inh; 7,400 compounds, 56% hits; inhibition, % at 20 µM;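 active = inhibition of yeast growth at or above a set limit in either of two repeat tests at 20 µM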;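 note: tim10-1 mutant grown at permissive 25 °C to find synthetic lethal compounds; 0% = DMSO yeast wells and 100% = medium wells without yeast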
The depositor's hits bear a star.

`COc1ccc(CN(CCCn2cnc3c(OC)ncnc32)CCCn2cnc3c(OC)ncnc32)cc1` gave V-ATPase pHluor 2.
Cc1nn(-c2ccccc2)c(C)c1C(=O)NCc1ccc(F)cc1 was read as PfHsp90 set2 -16, TIM10 inh -11, tim23-1 inh 17, V-ATPase pHluor 4 and tim10-1 inh -3.
`CC(=O)c1cccc(NC(=S)NC(=O)Cc2ccccc2)c1` gave PfHsp90 set2 6, TIM10 inh 27, tim23-1 inh 29, V-ATPase pHluor 0, tim10-1 inh 46* and tim10-1 confirm 23.
`Cc1cc(C)c(C(=O)N2CCCC(N3CCN(c4cccc(C(F)(F)F)c4)CC3)C2)o1` (configuration not stated) gave PfHsp90 set2 -12, TIM10 inh 20, tim23-1 inh 24, V-ATPase pHluor -2, tim10-1 inh 44* and tim10-1 confirm 21.
Screening CCOc1cccc(N2C(=O)CC(N(CCc3ccc(OC)c(OC)c3)C(=O)CC)C2=O)c1 (configuration not stated) returned PfHsp90 set2 -1, TIM10 inh 12, tim23-1 inh 18, V-ATPase pHluor 0 and tim10-1 inh 19.
`COc1ccc(/C=c2\s/c(=C/C(=O)c3ccc(C)cc3)[nH]c2=O)c(OC)c1` gave PfHsp90 set2 9, TIM10 inh 14, tim23-1 inh 6, V-ATPase pHluor -8 and tim10-1 inh 18.
CN(Cc1ccccc1F)C(=O)c1ccc2c(=O)n3c(nc2c1)CCC3 was read as PfHsp90 set2 5, TIM10 inh 7, tim23-1 inh 13, V-ATPase pHluor -1 and tim10-1 inh 22.
`O=C(c1ccc(Cn2cc(Cl)cn2)cc1)N1CCN(c2ccccc2)CC1` gave PfHsp90 set2 29, TIM10 inh 13, tim23-1 inh 31, V-ATPase pHluor 1 and tim10-1 inh 34.
`O=C1CS(=O)(=O)c2ccccc2N1` gave PfHsp90 set2 -20, TIM10 inh -14, tim23-1 inh 5, V-ATPase pHluor -2 and tim10-1 inh -3.
`COCCNC(=S)N1CCN(c2nc(-c3ccccc3)cs2)CC1` gave PfHsp90 set2 -55, TIM10 inh 10, tim23-1 inh 38, V-ATPase pHluor -6, tim10-1 inh 41* and tim10-1 confirm 32*.
Screening O=C(NNC(=S)Nc1ccc(Br)cc1)c1ccc(N2CCOCC2)c([N+](=O)[O-])c1 returned PfHsp90 set2 -25, TIM10 inh 14, tim23-1 inh 28, V-ATPase pHluor -1, tim10-1 inh 44* and tim10-1 confirm 18.
Screening CC[C@@H](C)[C@H](N)C(=O)NC[C@H]1O[C@@H](n2cnc3c(N)ncnc32)[C@H](O)[C@@H]1O returned PfHsp90 set2 -2, TIM10 inh -13, tim23-1 inh 19, V-ATPase pHluor -4 and tim10-1 inh -4.
Screening O=C(NCCN1C(=O)S/C(=C\c2ccc(OC(F)F)cc2)C1=O)C1=COCCO1 returned TIM10 inh 28, tim23-1 inh 43, V-ATPase pHluor 4, tim10-1 inh 44* and tim10-1 confirm 29.
Screening O=C(NCc1ccc2c(c1)OCO2)Nc1ccc(F)cc1 returned PfHsp90 set2 21, TIM10 inh -3, tim23-1 inh -6, V-ATPase pHluor -1 and tim10-1 inh -12.
Screening COc1ccc(CN2CCC(CO)(Cc3ccccc3C(F)(F)F)CC2)c(F)c1 returned PfHsp90 set2 -5, TIM10 inh -50, tim23-1 inh -8, V-ATPase pHluor 0 and tim10-1 inh -49.
CNc1sc(C(=O)c2ccc(F)cc2)c(N)c1-c1nc2ccccc2s1 was read as PfHsp90 set2 -10, TIM10 inh 35, tim23-1 inh 42, V-ATPase pHluor 2, tim10-1 inh 41* and tim10-1 confirm 23.
Screening CC(NS(=O)(=O)c1ccc2ccccc2c1)c1ccccn1 (configuration not stated) returned TIM10 inh 15, tim23-1 inh 22, V-ATPase pHluor -1 and tim10-1 inh 8.
Screening CSc1cccc(NC(=O)COC(=O)c2ccccn2)c1 returned PfHsp90 set2 -6, TIM10 inh 7, tim23-1 inh -8, V-ATPase pHluor -3 and tim10-1 inh -8.
`COc1cc(NC(=O)CSc2nccc(C)n2)c(C(=O)O)cc1OC` gave PfHsp90 set2 33, TIM10 inh 6, tim23-1 inh 3, V-ATPase pHluor 1 and tim10-1 inh 12.
For Cc1onc(-c2cccc(Cl)c2Cl)c1C(=O)O/N=C(\N)c1ccc([N+](=O)[O-])o1 the results were PfHsp90 set2 -9, TIM10 inh 38, tim23-1 inh 40, V-ATPase pHluor -1, tim10-1 inh 44* and tim10-1 confirm 2.
For O=C(Nc1ccc(N2CCN(C(=O)c3cccs3)CC2)cc1)c1cccc(F)c1 the results were PfHsp90 set2 16, TIM10 inh 32, tim23-1 inh 34, V-ATPase pHluor 10, tim10-1 inh 48* and tim10-1 confirm 33*.
Cc1nc([N+](=O)[O-])c(Br)n1CC(=O)c1ccccc1 was read as TIM10 inh 22, tim23-1 inh 26, V-ATPase pHluor 2 and tim10-1 inh 30.
For O=C(Cn1nc(-c2ccccc2F)ccc1=O)Nc1ccc(S(=O)(=O)N2CCCCCC2)cc1 the results were PfHsp90 set2 8, TIM10 inh -3, tim23-1 inh 0, V-ATPase pHluor -1 and tim10-1 inh 17.
Nc1nc(-c2ccccc2)cc(-c2ccccc2O)n1 was read as PfHsp90 set2 -24, TIM10 inh 29, tim23-1 inh 46, V-ATPase pHluor 0, tim10-1 inh 43* and tim10-1 confirm -8.
Cc1ccccc1S(=O)(=O)c1c(C)cc(C)n(CC(C)C)c1=O was read as PfHsp90 set2 -21, TIM10 inh 30, tim23-1 inh 20, V-ATPase pHluor 6, tim10-1 inh 48* and tim10-1 confirm 25.
`Fc1ccccc1CNc1cc(Cl)cc(Cl)c1` gave PfHsp90 set2 -8, TIM10 inh 20, tim23-1 inh 26, V-ATPase pHluor 0, tim10-1 inh 59* and tim10-1 confirm 65*.
For O=C(NC1CCCCC1)c1ccc([N+](=O)[O-])o1 the results were PfHsp90 set2 1, TIM10 inh 14, tim23-1 inh 42, V-ATPase pHluor -1, tim10-1 inh 51* and tim10-1 confirm 36*.
Screening Clc1ccccc1-c1ncnc2ccc(Br)cc12 returned PfHsp90 set2 -12, TIM10 inh -7, tim23-1 inh 0, V-ATPase pHluor 2 and tim10-1 inh 12.
Screening O=C(COC(=O)c1cc(S(=O)(=O)N2CCOCC2)ccc1Cl)c1ccc[nH]1 returned V-ATPase pHluor 1.

Screening results: PubChem BioAssay, several laboratories
